Common to all, as to assay: NCI-60 one-dose screen, 48 h (100 = growth as untreated, 0 = no growth, -100 = all killed)
Common to all, as to conditions: 10 µM

For test [1], the system named is DU-145 prostate.
Test [2] concerns K-562 leukemia.
In test [3] the test system is MALME-3M melanoma.
In test [4] the test system is MDA-MB-231 breast.
Test [5] deals with RXF 393 renal.
The subject of test [6] is SF-268 CNS.
Test [7] relates to SF-295 CNS.
For test [8], the system named is SF-539 CNS.
The subject of test [9] is UACC-257 melanoma.
Test [10] deals with M14 melanoma.

Compounds without any hit were thinned out: in the full panel of roughly 83,000, 20% have a hit.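 In brief: 96-well plates, 48 h treatment, single concentration, percent growth endpoint.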 Values without a mark were called inactive. Calls of active or inactive are those of the source. How the source made its calls: active means growth percent below 10; inactive means the rest.

As for `Cc1cc(C)c(C(=O)OC(C)CNC2CCCCC2)c(C)c1` (stereo not given), the growth was 106% in test [1]; 81.2% in test [2]; 108% in [3]; 102% in [4]; 105% in test [5]; 99.7% in test [6]. The growth in [7] is 97.7%; in test [8], 99.2%; in test [9], 97.7%; in test [10] it was 90.5%.
With `COc1cc(-c2nc3ccc(C)cc3[nH]2)ccc1OCc1nnc(-c2ccc(CC(C)C)cc2)o1`, the growth is 101% in [1]; 46% in test [2]; 98% in test [3]; 88.9% in test [4]; 71.3% in test [5]; 105% in [6]. Besides, the growth in test [7] is 96.3%; in [8] it was 91.7%; in [9], 96.8%; in [10] it was 104%.
`O=NN(CCCl)C(=O)NCc1ccc(-c2ccc(CNC(=O)N(CCCl)N=O)cc2)cc1`: the growth was 112% in test [1]; 84.2% in [2]; 74.3% in test [3]; 124% in test [4]; 108% in [5]; 69.7% in [6]. In addition, the growth is 83.2% in test [7], 65.7% in [8], 96.6% in test [9] and 95.4% in test [10].
In the case of `COc1cc(C(c2c[nH]c3ccccc23)N2CCCC2)ccc1OCc1ccccc1` (stereo not given), the growth in [1] is 95.9%; in [2], 71.2%; in test [3], 81.8%; in [4] it was 58.4%; in test [5] it was 52.9%; in [6] it was 74.6%. In addition, the growth in test [7] was 93.8%; in test [8], 4.28% (active); in [9], 85.3%; in [10] it was 88.2%.
In the case of `COC(=O)[C@]12CC[C@@H](C)[C@H](C)[C@@H]1C1=CC[C@@H]3[C@@]4(C)CC(=O)[C@H](O)[C@@](C)(CO)[C@@H]4C(=O)C[C@@]3(C)[C@]1(C)CC2`, the growth is -44.4% (active) in [1]; -69.5% (active) in [2]; -35.2% (active) in test [3]; -34.2% (active) in test [4]; -41.4% (active) in test [5]; 4.33% (active) in [6]. The growth is -0.778% (active) in test [7], 16.5% in [8], 7.73% (active) in test [9] and 10.1% in test [10].
As for `Cn1cnc([N+](=O)[O-])c1/C=C1\Oc2ccc(Cl)cc2C1=O`, the growth in test [1] was 94.2%; in test [2] it was 52.4%; in test [3], 87.6%; in test [4], 86.7%; in [5], 99.1%; in test [6] it was 86.5%. In addition, the growth in test [7] was 105%; in test [8], 99.2%; in [9], 84.9%; in test [10] it was 87.5%.
Regarding `Cc1nc2cc(-n3c(-c4ccc(F)cc4)nc4ccccc4c3=O)ccc2n1Cc1ccccc1`, the growth in [1] is 20.8%; in test [2], 8.27% (active); in test [3], -45.1% (active); in test [4] it was -25.5% (active); in test [5] it was -31.3% (active); in test [6] it was 8.04% (active). For the same compound, the growth in [7] was 47.1%; in [8] it was -72.6% (active); in test [9], -18% (active); in test [10], 3.21% (active).
Take `O=C(Nc1cccc(Cl)c1)OCC(COC(=O)Nc1cccc(Cl)c1)(COC(=O)Nc1cccc(Cl)c1)[N+](=O)[O-]`: the growth in test [1] is 44.2%; in [2], 26.4%; in test [3], 59%; in test [4], 40.3%; in test [5], 57.1%; in test [6] it was 35.4%. Further, the growth in [7] was 20.8%; in test [8], 59.5%; in test [9], 52.3%; in test [10] it was 24.4%.
On to `NS(=O)(=O)c1ccc(N2N=C(c3ccc(-c4ccccc4)cc3)CC2c2ccc(Cl)cc2)cc1` (stereo not given), for which the growth in test [1] is 96.6%; in [2] it was 71.2%; in [3], 106%; in test [4], 86.9%; in test [5] it was 73.4%; in [6], 83.5%. Moreover, the growth in [7] is 88.4%; in [8], 93.9%; in test [9] it was 92.4%; in [10] it was 98.2%.
`C/C=C\COc1cc(C)c(Cl)cc1Cl`: the growth in test [1] was 111%; in test [2], 114%; in [3] it was 95.9%; in test [4] it was 111%; in [5], 96.2%; in [6], 114%. In addition, the growth in test [7] was 99%; in test [8], 104%; in test [9], 92%; in test [10], 112%.
As to `N#CN1CC[C@H](C(=O)Nc2ncc(-c3ccncc3)s2)C1`, the growth was 8.45% (active) in test [1]; 3.89% (active) in test [2]; -19.4% (active) in test [3]; 2.16% (active) in test [4]; -58.8% (active) in [5]; 5.17% (active) in test [6]. The growth in [7] is 4.53% (active); in test [8], -20.7% (active); in test [9], -19.4% (active); in [10] it was 1.13% (active).
`CN(C1c2ccccc2Oc2ccccc21)S(=O)(=O)c1cc(Cl)ccc1Cl`: the growth in test [1] was 78.2%; in [2], 14.9%; in test [3], 54.3%; in test [4], 69.7%; in test [5] it was 73.5%; in test [6], 68.6%. In addition, the growth in test [7] was 29.1%; in [8], 60.6%; in [9] it was 63.6%; in test [10], 39.2%.
For `Fc1cc(-c2ncc(-c3cc(F)c(F)c(F)c3)c(NC3CCCCCC3)n2)cc(F)c1F`, the growth was 105% in test [1]; 101% in [2]; 140% in test [3]; 104% in [4]; 96.1% in [5]; 107% in test [6]. Besides, the growth in test [7] was 90.1%; in [8], 105%; in test [9], 87.6%; in test [10], 109%.
